The values below come from PubChem BioAssay (Tox21).

Results filed as inconclusive are left out. The source made the active and inactive calls. Unless noted, the call rests on the fitted dose curve; in most records, active means well fitted curve in the direction sought with a large enough effect in the repeat runs; inconclusive means weak or mixed curves; inactive means no such curve, though single readings can be large; an effect the other way counts as inactive or inconclusive.

The nature of assay [1]: qHTS assay to identify small molecule antagonists of the peroxisome proliferator-activated receptor delta (PPARd) signaling pathway - cell viability counter screen (AID 743213). Further: nearly all actives have a fitted effect of over 50% in size. Further: potency means the concentration at half of the fitted maximal effect. An outline of the steps:
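Same-well viability: cells pre-incubated 5 h, dosed with compound plus 300 nM L165041, kept 17 h at 37 C, FRET substrate 2 h RT, then CellTiter-Glo 30 min RT and luminescence.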

The nature of assay [2]: qHTS assay to identify small molecule agonists of the farnesoid-X-receptor (FXR) signaling pathway - cell viability counter screen (AID 743218). Further: nearly all actives have a fitted effect of over 45% in size. Further: potency means the concentration at half of the fitted maximal effect. An outline of the steps:
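Cells were seeded, left 5 h at 37 C and 5% CO2, then dosed with compound in DMSO for 16 h. After the beta-lactamase FRET read, CellTiter-Glo was added and luminescence measured 30 min later.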
On the technique in general: In qHTS, concentration-response curves come from the screen itself.

Assay [3] can be described thus: qHTS assay to identify small molecule antagonists of the farnesoid-X-receptor (FXR) signaling pathway - cell viability counter screen (AID 743221; active means well fitted cell-killing curve with a large enough effect in the repeat runs, not every such curve was filed as active; further: nearly all actives have a fitted effect of over 50% in size; further: potency means the concentration at half of the fitted maximal effect). An outline of the steps: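 HEK 293T FXR-bla cells, 5 h pre-incubation; compound + CDCA 50 uM final, 16 h, 37 C; beta-lactamase FRET read first, then CellTiter-Glo luminescence, 30 min RT.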
Assay [4] is described as follows: qHTS assay to identify small molecule agonists of the vitamin D receptor (VDR) signaling pathway - cell viability counter screen (AID 743224). Further: nearly all actives have a fitted effect of over 50% in size. Further: potency means the concentration at half of the fitted maximal effect. In a few lines:
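Cells: VDR-bla, 2,000/well, settled 4 h. Treatment: compounds in DMSO, 16 h, 37C/5% CO2. Readout: CellTiter-Glo luminescence after 30 min RT.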

The nature of assay [5]: qHTS assay to identify small molecule antagonists of the vitamin D receptor (VDR) signaling pathway - cell viability counter screen (AID 743225). Further: nearly all actives have a fitted effect of over 50% in size. Further: potency means the concentration at half of the fitted maximal effect. An outline of the steps:
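Viability counter screen run in the same wells as the beta-lactamase reporter assay: HEK 293T VDR-UAS-bla cells, 16 h compound exposure at 37C with 3 nM (final) 1-alpha,25-dihydroxyvitamin D3. CellTiter-Glo luminescence, 30 min, room temperature.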

Assay [6] in a line: qHTS assay to identify small molecule agonists of the NFkB signaling pathway - cell viability counter screen (AID 1159515; calls by dose curve; further: nearly all actives have a fitted effect of over 55% in size; further: potency means the concentration at half of the fitted maximal effect). An outline of the steps:
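Cells are seeded (2,000 NFkB-bla ME-180 per well), rested overnight, and dosed with DMSO-dissolved compounds for 5 hr at 37 C. Viability is then read by CellTiter-Glo luminescence after 30 min at room temperature.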

Assay [7] in a line: qHTS assay to identify small molecule agonists of the endoplasmic reticulum stress response signaling pathway - cell viability counter screen (AID 1159517; calls by dose curve; further: nearly all actives have a fitted effect of over 50% in size; further: potency means the concentration at half of the fitted maximal effect). An outline of the steps:
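Steps: seed 1,500 ESRE-bla HeLa cells per well; incubate overnight at 37 C, 5% CO2; add compounds in DMSO for 5 hr; run FRET substrate 2 hr RT; add CellTiter-Glo, wait 30 min, read luminescence.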

A short description of assay [8]: qHTS assay to identify small molecule antagonists of the retinoid-related orphan receptor gamma (ROR-gamma) signaling pathway - cell viability counter screen (AID 1159520). Further: nearly all actives have a fitted effect of over 50% in size. Further: potency means the concentration at half of the fitted maximal effect. An outline of the steps:
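Tet-on ROR gamma CHO cells were given compounds for 2 hr, then doxycycline hyclate at 1 uM final, and incubated 16 hr at 37 C. Viability was measured as ATP content by CellTiter-Glo luminescence.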

Assay [9] addresses Nuclear receptor ROR-gamma (Homo sapiens) (UniProt P51449). Put plainly: qHTS assay to identify small molecule antagonists of the retinoid-related orphan receptor gamma (ROR-gamma) signaling pathway (AID 1159521; further: nearly all actives have a fitted effect of over 50% in size; further: potency means the concentration at half of the fitted maximal effect). In a few lines:
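Luminescence readout (ONE-Glo, 30 min RT) after 16 h doxycycline induction; loss of signal scored as antagonism. CHO cells with TET-inducible RORγ and RORE-LUC reporter; compounds added 2 h before 1 uM final doxycycline.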

The nature of assay [10]: qHTS assay to identify small molecule agonists of the AP-1 signaling pathway - cell viability counter screen (AID 1159525; calls by dose curve; further: nearly all actives have a fitted effect of over 55% in size; further: potency means the concentration at half of the fitted maximal effect). An outline of the steps: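 Same-well cytotoxicity counter screen of the Tox21 10K library in ME-180 cells. The readout is ATP-dependent luminescence after 5 h compound treatment. Data are normalised to DMSO and tetra n-octyl ammonium bromide controls.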

The nature of assay [11]: qHTS assay to identify small molecule agonists of the RXR signaling pathway - cell viability counter screen (AID 1159529). Further: nearly all actives have a fitted effect of over 50% in size. Further: potency means the concentration at half of the fitted maximal effect. In a few lines:
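Luminescence from CellTiter-Glo (30 min, RT) measured viability in the same wells as the beta-lactamase reporter readout. Cells: GeneBLAzer RXR-alpha HEK 293T, 2% charcoal-stripped FBS. Compound exposure 16 hr, 37 C.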

Assay [12] concerns the target Peroxisome proliferator-activated receptor delta (Homo sapiens) (UniProt Q03181). Put plainly: qHTS assay to identify small molecule agonists of the peroxisome proliferator-activated receptor delta (PPARd) signaling pathway (AID 743212; calls by dose curve). In a few lines:
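Read-out: beta-lactamase FRET fluorescence after 2 h room-temperature incubation with LiveBLAzer B/G substrate. Cells were HEK293H carrying a UAS-bla reporter for PPARd, treated at 37 C with DMSO-dissolved compounds.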

For assay [13] the target is unchanged. Put plainly: qHTS assay to identify small molecule antagonists of the peroxisome proliferator-activated receptor delta (PPARd) signaling pathway (AID 743215; active means well fitted inhibition curve with a large enough effect in the signal ratio in the repeat runs, not every such curve was filed as active; the % refers to the signal ratio;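 further: cells stimulated with agonist L165041 at 300 nM final during compound exposure; series mostly up to about 62 µM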). An outline of the steps: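 Cells: HEK293H with a UAS-driven beta-lactamase reporter responsive to PPARd. Compounds were co-added with L165041 (300 nM, final) and incubated 17 h at 37 C before a 2 h room-temperature FRET substrate step and fluorescence reading.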

Assay [14] has as its target Vitamin D3 receptor (Homo sapiens) (UniProt P11473). Nature of the assay: qHTS assay to identify small molecule agonists of the vitamin D receptor (VDR) signaling pathway (AID 743222; calls by dose curve). An outline of the steps:
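Cells carrying a VDR-driven beta-lactamase reporter are seeded at 2,000 per well and rested 4 h. Compounds in DMSO are added for 16 h at 37C, and FRET substrate fluorescence is measured after 2 h at room temperature.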

Assay [15] deals with Bile acid receptor (Homo sapiens) (UniProt Q96RI1). Put plainly: qHTS assay to identify small molecule antagonists of the farnesoid-X-receptor (FXR) signaling pathway (AID 743217; active means well fitted inhibition curve with a large enough effect in the signal ratio in the repeat runs, not every such curve was filed as active; the % refers to the signal ratio; further: potency means the concentration at half of the fitted maximal effect). An outline of the steps:
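Cells carrying a UAS-driven beta-lactamase reporter (GeneBLAzer FXR-UAS-bla HEK 293T) were plated and rested 5 h at 37 °C. Compounds in DMSO were added alongside chenodeoxycholic acid agonist at 50 uM final and left 16 h at 37 °C before FRET substrate readout.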

In assay [16] the target is Retinoic acid receptor RXR-alpha (Homo sapiens) (UniProt P19793). Nature of the assay: qHTS assay to identify small molecule agonists of the RXR signaling pathway (AID 1159527; calls by dose curve; further: nearly all actives have a fitted effect of over 35% in size). An outline of the steps:
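Agonist mode; 9-cis retinoic acid positive control. HEK 293T UAS-bla reporter cells, 2% charcoal-stripped FBS, 16 hr compound exposure at 37 C/5% CO2. LiveBLAzer B/G FRET substrate 2 hr RT; ex 405, em 460/530 nm.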

The target in assay [17] is Vitamin D3 receptor (Homo sapiens) (UniProt P11473). Put plainly: qHTS assay to identify small molecule antagonists of the vitamin D receptor (VDR) signaling pathway (AID 743223; active means well fitted inhibition curve with a large enough effect in the signal ratio in the repeat runs, not every such curve was filed as active; the % refers to the signal ratio). In a few lines: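 Beta-lactamase reporter read-out: FRET substrate fluorescence after 2 h at room temperature, following 16 h exposure of VDR-bla cells to test compound plus 3 nM (final) 1alpha,25-dihydroxyvitamin D3 agonist at 37C.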

Assay [18] concerns the target Bile acid receptor (Homo sapiens) (UniProt Q96RI1). Put plainly: qHTS assay to identify small molecule agonists of the farnesoid-X-receptor (FXR) signaling pathway (AID 743220; active means well fitted activation curve with a large enough effect in the signal ratio in the repeat runs, not every such curve was filed as active; the % refers to the signal ratio). An outline of the steps: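 FXR-UAS-bla HEK 293T cells carrying a UAS-driven beta-lactamase reporter were plated for 5 h at 37C/5% CO2, then exposed to DMSO-dissolved Tox21 10K compounds for 16 h at 37C. A LiveBLAzer B/G FRET substrate was loaded for 2 h at room temperature before fluorescence reading.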

Sequence of Vitamin D3 receptor (Homo sapiens) (P11473 whole entry, looked up): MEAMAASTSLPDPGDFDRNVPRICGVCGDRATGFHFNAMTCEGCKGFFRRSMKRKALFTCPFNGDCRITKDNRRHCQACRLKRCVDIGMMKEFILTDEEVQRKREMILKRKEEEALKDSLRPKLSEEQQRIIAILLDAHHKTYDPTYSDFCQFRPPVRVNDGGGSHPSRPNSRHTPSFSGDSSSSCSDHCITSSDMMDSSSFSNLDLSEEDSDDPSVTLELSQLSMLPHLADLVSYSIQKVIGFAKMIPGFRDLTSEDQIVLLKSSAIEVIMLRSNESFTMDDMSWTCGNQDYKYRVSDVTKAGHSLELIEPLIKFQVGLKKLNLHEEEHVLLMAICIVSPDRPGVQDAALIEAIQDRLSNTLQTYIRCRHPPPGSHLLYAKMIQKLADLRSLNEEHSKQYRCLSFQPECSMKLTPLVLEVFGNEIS
Sequence of Retinoic acid receptor RXR-alpha (Homo sapiens) (P19793 whole entry, looked up): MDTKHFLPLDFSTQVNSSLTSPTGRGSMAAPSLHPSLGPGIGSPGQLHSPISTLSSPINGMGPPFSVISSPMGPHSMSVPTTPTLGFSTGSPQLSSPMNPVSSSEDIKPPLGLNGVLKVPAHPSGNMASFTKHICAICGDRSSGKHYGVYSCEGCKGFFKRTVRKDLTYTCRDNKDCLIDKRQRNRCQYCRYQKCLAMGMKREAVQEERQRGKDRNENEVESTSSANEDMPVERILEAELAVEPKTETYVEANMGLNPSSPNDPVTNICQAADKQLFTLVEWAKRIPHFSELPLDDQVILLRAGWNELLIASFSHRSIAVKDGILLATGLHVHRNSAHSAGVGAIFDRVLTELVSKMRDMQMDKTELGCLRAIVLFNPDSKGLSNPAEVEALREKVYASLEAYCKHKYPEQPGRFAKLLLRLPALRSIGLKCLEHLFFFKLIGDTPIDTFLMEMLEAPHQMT
Sequence of Peroxisome proliferator-activated receptor delta (Homo sapiens) (Q03181 whole entry, looked up): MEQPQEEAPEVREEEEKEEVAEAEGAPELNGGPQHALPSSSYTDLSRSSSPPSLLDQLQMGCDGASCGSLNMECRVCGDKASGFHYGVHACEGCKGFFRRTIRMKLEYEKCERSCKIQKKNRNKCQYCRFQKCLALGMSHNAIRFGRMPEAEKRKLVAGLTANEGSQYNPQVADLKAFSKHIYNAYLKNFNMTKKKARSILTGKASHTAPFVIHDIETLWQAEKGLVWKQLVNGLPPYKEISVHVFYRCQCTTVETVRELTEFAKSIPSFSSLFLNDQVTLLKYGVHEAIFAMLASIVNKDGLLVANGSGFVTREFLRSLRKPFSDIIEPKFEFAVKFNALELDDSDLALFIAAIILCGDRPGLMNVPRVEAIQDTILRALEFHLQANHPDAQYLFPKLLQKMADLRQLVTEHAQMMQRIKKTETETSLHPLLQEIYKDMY
Sequence of Bile acid receptor (Homo sapiens) (Q96RI1 whole entry, looked up): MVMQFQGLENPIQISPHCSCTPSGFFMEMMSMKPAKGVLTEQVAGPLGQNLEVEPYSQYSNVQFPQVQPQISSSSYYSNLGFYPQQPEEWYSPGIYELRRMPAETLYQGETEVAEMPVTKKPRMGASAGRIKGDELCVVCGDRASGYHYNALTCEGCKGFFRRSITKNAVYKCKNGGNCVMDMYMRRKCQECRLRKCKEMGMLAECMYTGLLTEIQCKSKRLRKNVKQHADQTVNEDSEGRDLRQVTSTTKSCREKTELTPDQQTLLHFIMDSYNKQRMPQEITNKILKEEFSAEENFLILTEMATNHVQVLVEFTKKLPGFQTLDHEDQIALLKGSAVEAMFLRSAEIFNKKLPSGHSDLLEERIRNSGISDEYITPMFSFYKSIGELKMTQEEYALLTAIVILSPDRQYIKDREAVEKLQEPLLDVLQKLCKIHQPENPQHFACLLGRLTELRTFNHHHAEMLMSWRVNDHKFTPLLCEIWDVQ

Regarding `CCc1cc(SCc2sc(-c3ccc(C(F)(F)F)cc3)nc2CN2CCN(c3ccc(OC)cc3)CC2)ccc1OCC(=O)O`, the Potency in assay [1] was 5.49 µM (active); in assay [2] it was 7.76 µM (active); in assay [3] it was 19.5 µM (active); in assay [4], 19.5 µM (active); in assay [5] it was 7.76 µM (active); in assay [6] it was 43.6 µM (active). The Potency in [7] is 54.9 µM (active); in assay [8], 30.6 µM (active); in [9], 13.7 µM (active); in assay [10] it was 43.6 µM (active); in assay [11], 3.89 µM (active).
In the case of `COC(=O)C1=C(C)NC(C)=C(C(=O)OCCc2ccc(N3CCN(C(c4ccccc4)c4ccccc4)CC3)cc2)C1c1cccc([N+](=O)[O-])c1` (stereo unspecified), the Potency entry in [12], in assay [1], in assay [13], in assay [3], in assay [14] and in assay [4] was “inactive” each time. Also, the Potency entry in assay [5], in assay [6], in assay [7], in assay [8], in assay [9] and in assay [10] was “inactive” in each case. The Potency result in assay [11] was “inactive”.
Regarding `Cc1cc(O)c(Cl)c(C)c1Cl`, the Potency was 49 µM (active) in assay [15]; 49 µM (active) in assay [2]; 49 µM (active) in assay [3]; 43.6 µM (active) in [4]; 38.9 µM (active) in [5]; 54.9 µM (active) in assay [6]. The Potency in assay [7] is 54.9 µM (active). Moreover, the Potency entry in [14], in assay [8], in assay [9], in [10] and in assay [16] was “inactive” each time.
On to `Clc1ccc(C(Cn2ccnc2)OCc2ccc(Sc3ccccc3)cc2)c(Cl)c1` (stereo unspecified), for which the Potency result in assay [12], in [1], in assay [13], in [14], in assay [6] and in assay [7] was “inactive” in each case. Also, the Potency result in assay [8], in assay [9], in assay [10], in [16] and in assay [11] was “inactive” each time. In addition, in assay [4], the Potency was 33.5 µM (active).
As for `N=C1N=C(N)c2ccccc21`, the Potency entry in assay [1], in assay [2], in assay [3], in assay [14], in assay [17] and in assay [4] was “inactive” each time. Also, the Potency entry in [5], in [6], in [10] and in assay [16] was “inactive” in each case. The Potency in [7] is 21.9 µM (active); in [8] it was 43.3 µM (active); in [9], 48.6 µM (active).
On to `CCCCCCCCCCCCCCCS(=O)(=O)Oc1ccccc1`, for which the Potency result in assay [1], in assay [2], in assay [18], in assay [14], in assay [4] and in assay [5] was “inactive” throughout. In addition, the Potency entry in [6], in [7], in assay [8], in assay [9], in assay [10] and in assay [16] was “inactive” each time.
In the case of `O=C1C=CC(=O)N1c1ccc(Cc2ccc(N3C(=O)C=CC3=O)cc2)cc1`, the Potency entry in assay [12] is “inactive”. The Potency in [1] is 34.7 µM (active); in [4], 17.4 µM (active); in assay [6], 24.5 µM (active); in assay [7], 34.7 µM (active); in [8], 15.4 µM (active); in assay [9] it was 8.63 µM (active). Moreover, the Potency in assay [10] is 24.5 µM (active); in assay [11], 17.4 µM (active).
In the case of `O=C(OCC(COC(=O)c1ccccc1)(COC(=O)c1ccccc1)COC(=O)c1ccccc1)c1ccccc1`, the Potency entry in assay [1], in assay [13], in [2], in assay [3], in [14] and in [17] was “inactive” in each case. Moreover, the Potency result in assay [4], in assay [6], in assay [7], in [8], in assay [9] and in assay [10] was “inactive” each time. Besides, the Potency result in [16] and in [11] was “inactive” throughout.
